Data on ten compounds can be found in PubChem BioAssay AID743126 (The Scripps Research Institute Molecular Screening Center, 2013).

Hit rate of the full screen: of about 370,000 compounds, about 2,100 (0.57%) were called active. The sample as a whole holds a higher share of actives than the screen did. A number with no mark means an inactive call.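 The calls were made as follows: active = inhibition above mean plus 3 SD of compounds lying within the high and low control bounds (cut at about 19% in these data); inactive = the rest.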

Chain of Group 3 secretory phospholipase A2 (Homo sapiens) (Q9NZ20 whole entry, looked up): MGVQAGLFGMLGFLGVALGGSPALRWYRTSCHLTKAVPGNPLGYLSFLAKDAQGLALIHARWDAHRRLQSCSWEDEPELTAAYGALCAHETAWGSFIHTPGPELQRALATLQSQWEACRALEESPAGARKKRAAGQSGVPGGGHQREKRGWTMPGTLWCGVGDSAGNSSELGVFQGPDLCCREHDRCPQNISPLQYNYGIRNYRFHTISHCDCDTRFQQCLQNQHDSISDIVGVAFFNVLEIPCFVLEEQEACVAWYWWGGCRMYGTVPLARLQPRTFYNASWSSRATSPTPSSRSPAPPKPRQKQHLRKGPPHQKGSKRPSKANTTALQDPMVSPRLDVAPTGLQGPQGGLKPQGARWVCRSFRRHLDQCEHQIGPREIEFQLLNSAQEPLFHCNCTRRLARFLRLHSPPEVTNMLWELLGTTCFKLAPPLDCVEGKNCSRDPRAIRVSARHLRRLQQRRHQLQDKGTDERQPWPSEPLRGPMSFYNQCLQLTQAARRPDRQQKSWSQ

The assay addresses Group 3 secretory phospholipase A2 (Homo sapiens) (UniProt Q9NZ20). Nature of the assay: human group III sPLA2 inhibitors, primary screen, biochemical, QFRET, BODIPY PC-A2 liposome substrate (AID 743126).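 Also: 0% = median of test compound wells and 100% = no enzyme DMSO wells.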 The conditions noted are these: QFRET BODIPY PC-A2 liposome hydrolysis, fluorescence; at 12.2 µM; stronger effect = higher value.
Take `C[C@]12CCC3C(CC[C@H]4C[C@@H](O)CC[C@]34C)C1CC[C@@H]2O` (stereo not given in full): the inhibition (in general, the relative decrease from the control value, in per cent) is 21.1% (active).

`CNC(=O)O/N=C(\N)Cc1csc2ccc(Cl)cc12`: the inhibition was -5.86%.

`C[C@]12CC[C@H](O)CC1=C([N+](=O)[O-])CC1C2CC[C@@]2(C)C1CC[C@@H]2O` (stereo not given in full): the inhibition was -3.04%.

As for `O=C(COC(=O)c1ccccc1)Nc1ccc(Cl)cc1C(=O)c1ccccc1`, the inhibition is 21.3% (active).

Turning to `CC1=CC(=Cc2sc3ccccc3[n+]2C)C=C(C)O1`, the inhibition is 5.85%.

As to `C[C@]12CCC3C(CC[C@H]4[C@H](O)[C@H](O)CC[C@]34C)C1CC[C@@H]2O` (stereo not given in full), the inhibition was 11.6%.

In the case of `C[C@@]1([C@@H](NP(=O)(c2ccccc2)c2ccccc2)c2ccccc2)C[C@H]1CCO`, the inhibition is -0.39%.

Regarding `COc1ccc(C(=O)C2CN(C)CC2C(=O)c2ccc(OC)cc2)cc1` (stereo not given), the inhibition was -10.5%.

On to `O=C(CCNS(=O)(=O)c1ccccc1)Nc1ccc(Cl)cc1C(=O)c1ccccc1`, for which the inhibition is -26.4%.

`CN1CCN(C(=S)SCC(=O)Nc2ccc(Cl)cc2C(=O)c2ccccc2)CC1`: the inhibition was -21.3%.
